In all, about 310,000 compounds went through this assay and about 14,000 (4.5%) showed an effect of 50% or more. The effect is printed as a negative number. The entries come from a sample that favours strong results as a whole.
target: human ether-à-go-go-related gene (hERG) potassium channel (human, UniProt Q12809); experiment: primary screen, population patch clamp on CHO cells stably expressing hERG; higher = less effect of the substance
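Note: peak tail current of the secondary pulse compared with the same well before compound.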

human ether-à-go-go-related gene (hERG) potassium channel, sequence (Q12809 whole entry, looked up): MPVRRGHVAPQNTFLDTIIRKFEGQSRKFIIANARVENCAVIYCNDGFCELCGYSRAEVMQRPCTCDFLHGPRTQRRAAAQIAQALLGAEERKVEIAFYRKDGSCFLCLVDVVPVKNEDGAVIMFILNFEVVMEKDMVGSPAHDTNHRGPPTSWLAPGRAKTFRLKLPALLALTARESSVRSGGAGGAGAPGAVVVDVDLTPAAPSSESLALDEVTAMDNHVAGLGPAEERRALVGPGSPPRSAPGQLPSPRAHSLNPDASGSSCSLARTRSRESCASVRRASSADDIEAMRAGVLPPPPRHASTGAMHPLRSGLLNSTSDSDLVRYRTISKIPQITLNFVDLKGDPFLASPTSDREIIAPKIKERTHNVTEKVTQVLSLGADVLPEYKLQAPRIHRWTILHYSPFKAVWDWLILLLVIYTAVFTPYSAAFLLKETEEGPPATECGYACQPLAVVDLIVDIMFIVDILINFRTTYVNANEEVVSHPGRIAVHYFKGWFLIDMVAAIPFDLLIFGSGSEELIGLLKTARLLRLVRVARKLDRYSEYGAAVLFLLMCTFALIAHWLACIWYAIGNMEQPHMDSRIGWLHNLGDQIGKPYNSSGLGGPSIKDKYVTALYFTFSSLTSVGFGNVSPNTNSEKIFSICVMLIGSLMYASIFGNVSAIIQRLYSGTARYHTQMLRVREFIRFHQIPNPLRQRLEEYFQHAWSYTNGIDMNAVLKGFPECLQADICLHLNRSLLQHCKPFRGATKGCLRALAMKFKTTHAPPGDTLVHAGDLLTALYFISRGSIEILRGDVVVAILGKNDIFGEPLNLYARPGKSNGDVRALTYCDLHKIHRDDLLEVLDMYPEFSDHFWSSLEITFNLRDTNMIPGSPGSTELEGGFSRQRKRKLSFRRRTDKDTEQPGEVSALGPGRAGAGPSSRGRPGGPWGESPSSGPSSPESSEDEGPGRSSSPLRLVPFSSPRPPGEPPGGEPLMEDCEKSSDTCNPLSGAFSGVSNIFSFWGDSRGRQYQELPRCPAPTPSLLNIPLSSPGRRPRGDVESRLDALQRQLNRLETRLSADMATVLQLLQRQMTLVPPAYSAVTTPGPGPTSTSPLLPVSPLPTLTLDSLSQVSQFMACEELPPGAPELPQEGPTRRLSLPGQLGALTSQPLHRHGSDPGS

| Structure (SMILES) | hERG current change (%, negative = inhibition) at 10uM |
| --- | --- |
| NS(=O)(=O)c1ccc(CNC(=O)CC23CC4CC(CC(C4)C2)C3)cc1 | -5.69% |
| Cc1onc(-c2ccccc2)c1C(=O)Nc1sc2c(c1C#N)CCC2 | 1.63% |
| C/C(=N\Nc1ccccn1)c1ccc(C#N)cc1 | -19.3% |
| CCc1ccc(NC(=S)N(CCN2CCCCC2)Cc2ccco2)cc1 | -75.4% |
| Cc1cccc(CCNCc2cc3ccc(C)cc3[nH]c2=O)c1 | -77.3% |
| O=C(N/N=C/c1ccc(O)c([N+](=O)[O-])c1)c1ccncc1 | -7.5% |
| CCCC#CCN1CCN(C23CC4CC(CC(C4)C2)C3)CC1 | -16.1% |
| COc1cc(/C=C/C(=O)Nc2nnc(CC(C)C)s2)cc(OC)c1OC | -27.8% |
| CCCCN(CC)CCNC(=O)Cn1cc2c(n1)-c1c(oc(C(=O)N3CCCC3)c1C)CC2 | -27.9% |
| CCOC(=O)CCSc1nc2c(c(C(F)(F)F)c1C#N)CCC2 | 3.58% |
| Cc1ccc(C(=O)Nc2ccccc2N2CCCC2)cc1S(=O)(=O)N1CCOCC1 | -51.2% |
| CCn1ncc(-c2csc(N)n2)c1C | 0.511% |
| CC(=O)C(Cc1ccccc1)NC(=O)CN1CCN(Cc2ccccc2)CC1 (stereo not drawn) | -5.57% |
| CCn1cc(C(=O)NCc2ccco2)c2cc(OC)c(OC)cc2c1=O | -20.9% |
| COc1ccc(NC(=O)COc2ccccc2F)cc1S(=O)(=O)N1CCCCC1 | 6.02% |
| O=C(Cc1cccc2ccccc12)NCC1CCCO1 (stereo not drawn) | -5.85% |
| O=C(COC(=O)c1ccc2c(c1)OCCO2)NCCC1=CCCCC1 | -10.8% |
| CCc1nnc(NC(=O)CSc2ncc(-c3ccccc3)n2CC)s1 | -17.9% |
| COc1ccc(CNC(=O)C2CCCN(S(=O)(=O)N3CC(C)CC(C)C3)C2)c(OC)c1 (stereo not drawn) | -6.97% |

| Structure (SMILES) | hERG current change (%, negative = inhibition) at 10uM |
| --- | --- |
| O=C(CCN1CCN(S(=O)(=O)c2ccc(F)cc2)CC1)Nc1ccccc1F | -8.34% |
| NNC(=O)CN1C(c2ccccc2)=Nc2ccc(Br)cc2C1c1ccccc1 (stereo not drawn) | -20% |
| O=C(Nc1ccccc1N1CCCC1)c1ccccc1F | -3.26% |
| CN1C(C(=O)NCc2cccc(Br)c2)CC2Cn3c(nc4cc(Cl)c(Cl)cc43)C21 (stereo not drawn) | -75.8% |
| CC1(C)CC(=O)C=C(NCCO)C1 | -0.4% |
| COc1ccc(-n2c(SCC(=O)Nc3ccc4c(c3)OCO4)nc3c(c2=O)SCC3)cc1 | -10.9% |
| CCCCOC(=O)c1ccc(NC(=O)/C=C/c2cccs2)cc1 | -17.1% |
| Cc1cccc(NC(=O)c2cc(-c3ccco3)nc3ccccc23)n1 | 4.05% |
| CC1=C(C(=O)Nc2ccccn2)C(c2ccccc2)n2ncnc2N1 (stereo not drawn) | 13.7% |
| CCOC(=O)Cc1csc(NC(=O)NC2(C(F)(F)F)Oc3ccc(Cl)cc3O2)n1 (stereo not drawn) | 15.8% |
| O=C1c2ccccc2C(=O)N1CCc1nc2ccccc2c(=O)n1Cc1ccco1 | -61.8% |
| CCOC(=O)N1CCC(N2C(=O)c3ccccc3C2Nc2ccccc2)CC1 (stereo not drawn) | -9.74% |
| CN(C)C(=O)N1CCCC(C(=O)NCc2cccs2)C1 (stereo not drawn) | 1.62% |
| COc1cc2c(cc1OC)C(COc1ccc([N+](=O)[O-])cc1)NCC2 (stereo not drawn) | -76.6% |
| O=C(NCc1cccc(Br)c1)C1CC2Cn3c(nc4ccccc43)C2N1c1ccccc1 (stereo not drawn) | -20.5% |
| CCCN1CCC(NC(=O)Nc2ccc([N+](=O)[O-])cc2)CC1 | -32.2% |
| COc1ccc(C(=O)N2CCN(C(=O)c3ccc(-c4ccccc4)cc3)CC2)cc1OC | -43.6% |
| Cc1cccc(C)c1-n1nnnc1S(=O)(=O)Cc1ccccc1Cl | -18.2% |
| N=c1c2c(-c3ccccc3)c(-c3ccccc3)n(Cc3ccco3)c2ncn1CCO | -71% |

| Structure (SMILES) | hERG current change (%, negative = inhibition) at 10uM |
| --- | --- |
| CCCN1Cc2cccc(C(=O)NCc3ccccc3)c2C1=O | -34.9% |
| O=[N+]([O-])c1cc(C(F)(F)F)ccc1Sc1nccn1Cc1ccccc1 | -30.3% |
| Cc1ccc(NC(=O)CN2CCCN(S(=O)(=O)c3ccc(Br)s3)CC2)cc1 | -50.1% |
| Cc1cc2ccccc2n1CCNC(=O)c1cccs1 | -0.757% |
| O=C(Nc1ccccc1)c1cccc(S(=O)(=O)N2CCCCC2)c1 | 0.607% |
| COc1cc(OC)cc(-n2nnnc2SCC(=O)N2CCCC2)c1 | -30.2% |
| CN1C(C(=O)NCc2cccc(C(F)(F)F)c2)CC2Cn3c(nc4cc(Cl)c(Cl)cc43)C21 (stereo not drawn) | -73.6% |
| C=CCOC(=O)C1=C[C@H](c2cn(C(C)=O)c3ccccc23)C[C@H](OCCCCO)O1 | -38.7% |
| CCCCN(CCCC)C(=O)c1sc2nc(N3CCOCC3)c3c(c2c1N)CCCC3 | 9% |
| CN1CCN(CCC(=O)N/N=C/c2cc([N+](=O)[O-])ccc2OC(F)F)CC1 | 1.78% |
| Cc1cccc2nc(CSCc3ccco3)cn12 | -2.01% |
| COC(=O)c1ccc(C(=O)OC)c(NC(=O)CN2CCN(c3ccc(OC)cc3)CC2)c1 | 11.5% |
| CS(=O)(=O)N1CCc2ccc(NC(=O)C3CCCO3)cc2C1 (stereo not drawn) | 18.8% |
| CNC(=O)CSc1nnc(-c2cccnc2)n1-c1ccc(C)cc1 | 13.6% |
| Cc1ccc(C(=O)N2CCN(C(=O)c3ccccc3)C2c2ccc(N(C)C)cc2)cc1 (stereo not drawn) | -50.8% |
| COC(=O)c1cc(NC(=O)CN(c2ccc3c(c2)OCO3)S(C)(=O)=O)ccc1Cl | -8.58% |
| CCOc1cc(N2CCOCC2)c(OCC)cc1NC(=O)CN1C(=O)NC2(CCc3ccccc32)C1=O (stereo not drawn) | -44.5% |
| Cc1ccc2cc3cc(C(=O)NCCC(C)C)oc3nc2c1 | 8.43% |
| CC(=O)N1CCN(c2nc(-c3cccs3)nc3ccccc23)CC1 | -63.2% |

From article PMC4336329 (PLoS ONE, 2015)
